# Screens: PubChem BioAssay, National Center for Advancing Translational Sciences (NCATS)
# KB-3-1 tox: qHTS assay for MDR1-selective chemotherapeutics: Primary screen using the parental adenocarcinoma cell KB-3-1; KB-3-1 viability, CellTiter-Glo ATP luminescence, 72 h; Potency, µM (doses to about 46.1 µM), actives largely listed as cytotoxic; 400,000 compounds, 1.4% hits; AID 1347075, 2019; note: potency is the fitted concentration of half-maximal effect; % is set by controls: 0 for no effect and ±100 for the full control effect; nearly all actives have a fitted effect of over 60% in size
#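 Multi-concentration cytotoxicity screen in KB-3-1 cells grown in DMEM lacking phenol red with 10% FBS. After 72 h at 37 °C with compound, ATP-dependent luminescence was recorded.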
# KB-V1 MDR tox: qHTS assay for MDR1-selective chemotherapeutics: Primary screen using the drug-selected MDR subline cells KB-V1; KB-V1 MDR cells viability, CellTiter-Glo, 72 h; Potency, µM (highest dose often 46.1 µM), most hits filed as cytotoxic; 400,000 compounds, 3.4% hits; AID 1347076, 2019; note: potency is the fitted concentration of half-maximal effect; % is set by controls: 0 for no effect and ±100 for the full control effect; nearly all actives have a fitted effect of over 60% in size
#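 Following 72 h at 37 degrees C with compound, KB-V1 cell viability was read by CellTiter-Glo luminescence, medium being phenol-red-free DMEM plus 10% FBS; concentration-response parameters came from normalized, curve-fitted qHTS data.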
# SW480 rereplic: A quantitative high throughput screen for small molecules that induce DNA re-replication in SW480 colon adenocarcinoma cells | 340,000 compounds, 1.8% hits | AID 624297, 2012 | SW480 DNA re-replication, Hoechst DNA content imaging, 48 h | Potency, µM (titrated, usually from 46.1 µM), for the others: at the highest dose re-replication activation, usual class: activators; note: potency is the fitted concentration of half-maximal effect; % of control where 0% means no effect; nearly all actives have a fitted effect of over 55% in size
#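 Cells (250 per well) received 23 nL compound or DMSO by pin tool and were kept 48 hr at 37 C, 5% CO2. Nuclei were then stained with Hoechst for 40 min and scanned for DNA content.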
# D3 ag: qHTS of D3 Dopamine Receptor Agonist: qHTS; D(3) dopamine receptor (Homo sapiens), P35462; D3R DiscoveRx beta-arrestin cells, luminescence, 90 min; max activation, %; 410,000 compounds, 0.58% hits; in the data active = max activation above about 30%; note: 0% is about no effect
# Target sequence (P35462 whole entry, looked up): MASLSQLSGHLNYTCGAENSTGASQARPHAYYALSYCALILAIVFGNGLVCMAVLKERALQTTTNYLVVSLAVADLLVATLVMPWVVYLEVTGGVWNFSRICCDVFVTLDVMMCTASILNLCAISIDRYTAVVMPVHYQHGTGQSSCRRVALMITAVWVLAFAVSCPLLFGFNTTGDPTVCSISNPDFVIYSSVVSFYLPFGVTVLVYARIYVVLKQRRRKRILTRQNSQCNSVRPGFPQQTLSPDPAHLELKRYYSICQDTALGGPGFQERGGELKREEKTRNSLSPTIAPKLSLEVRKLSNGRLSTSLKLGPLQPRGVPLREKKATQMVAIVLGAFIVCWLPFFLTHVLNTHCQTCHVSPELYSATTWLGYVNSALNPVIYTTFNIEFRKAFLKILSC
#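 Agonist-mode cell screen: cells plated at 1500/well and incubated overnight at 37 °C, then exposed to library compounds for 90 min at 37 °C. Detection reagent was added for 30–60 min at room temperature, and luminescence was read.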
# MCF10A rerep: A quantitative high throughput screen for small molecules that induce DNA re-replication in MCF 10a normal breast cells; MCF 10A DNA re-replication, Hoechst nuclear intensity, 48 h; Potency, µM (series often up to 46.1 µM), for inactives: top-dose activity, positive = re-replication, usual class: activators; 350,000 compounds, 2.9% hits; note: potency is the fitted concentration of half-maximal effect; % of control where 0% means no effect; nearly all actives have a fitted effect of over 50% in size
# D3 antag: qHTS of D3 Dopamine Receptor Antagonist: qHTS; 360,000 compounds, 2.5% hits; D(3) dopamine receptor (Homo sapiens), P35462; max response, negative = inhibition, %; D3R cells, DiscoveRx beta-arrestin luminescence, antagonist mode; hits give low values; AID 652054, 2013; in the data active = max response below about -50%; inconclusive = no clear call, values can overlap the other calls; note: % is set by controls: 0 for no effect and ±100 for the full control effect
#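 Cells plated overnight at 1500 cells/well, then exposed to library compounds with dopamine controls for 90 minutes at 37 degrees C. DiscoveRx reagent added for 30–60 minutes at room temperature; luminescence read, quantitative HTS format.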
# * marks the source's active call; other numbers are inactive results; i = inactive; ? = inconclusive; . = no result shown; ! = not confirmed by another sample; [ ] = remark or other dose. Compounds with a hit are over-represented: about 8.9% of the library has one in this group of screens. Unless noted, calls come from the whole dose curve; as a rule, active = well fitted curve in the direction sought with a large enough effect; inconclusive = small, poorly fitted or top-dose-only effect, or another doubt; inactive = no such curve, though single readings can be large; an effect the other way counts as inactive or inconclusive.
SMILES,KB-3-1 tox,KB-V1 MDR tox,SW480 rereplic,D3 ag,MCF10A rerep,D3 antag
CCOC(=O)c1c(NC(=S)N2CCOCC2)sc2c1CCN(C(=O)OCC)C2,i,?,?,21,?,15
COc1cccc(CNC(=O)[C@@H]2CCCN2C(=O)[C@@H]2CCCN2C(=O)c2cccc3ccccc23)c1,i,i,.,0,.,-4
c1ccc(-c2ccccc2OCCCCN2CCCCCC2)cc1,i,i,?,-3,18%,-86*
Cc1cc2nc3ccc(=[N+](C)C)cc-3sc2cc1N,?,16µM*,?,-16,-5%,-54*
O=C(O)COc1ccccc1C(Nc1ccccn1)c1cc(Cl)c2cccnc2c1O (stereo unspecified),i,i,-2%,3,18µM*,-17
Cc1cc(Br)ccc1NC(=O)CCNS(=O)(=O)c1cccc2nonc12,i,i,.,3,.,.
COc1ccc(-c2cc3nc(C)c(CCC(=O)Nc4ccc(F)cc4F)c(C)n3n2)c(OC)c1,i,i,.,10,.,.
O=C(Cc1cccc2ccccc12)N/N=C/c1ccc(O)c([N+](=O)[O-])c1,i,i,8%,10,8%,4
CCOC(=O)C(=C1Nc2ccccc2N1)n1c(-c2cccnc2)nc2ccccc21,?,21µM*,.,-12,.,-65*
COc1ccc(CCN(C)C/C=C/c2ccccc2[N+](=O)[O-])cc1OC,i,?,7%,-18,-2%,-60*
Cc1cccc(OCC(=O)NNC(=O)CCN2CCN(c3ccccc3)CC2)c1C,i,i,-8%,-9,-2%,-83*
O=C(CN1C(=O)C2CCCCN2c2ccc(C(=O)N3CCCC3)cc21)NCc1ccc(F)cc1 (stereo unspecified),i,i,.,3,.,.
CCS(=O)(=O)N1CCc2cc(C(=O)Nc3cc(C(F)(F)F)ccc3Cl)ccc21,i,i,.,-6,.,.
Cc1ccc(C2(c3ccc(C)cc3)CC2C(=O)Nc2ccc([N+](=O)[O-])cc2O)cc1 (stereo unspecified),?,15µM*,19%,-5,?,-66*
Cn1c(-c2ccsc2)c(-c2cccs2)c2cc(-c3ccc4cc[nH]c4c3)ccc21,i,i,12%,6,-47%,74
Cc1ccc(OCC(O)CN2CCN(CC(O)COc3ccc(C)cc3)CC2)cc1 (stereo unspecified),i,i,1%,-11,0%,?
COc1cccc(-c2sc3ccc(OC)cc3c2C#CCCO)c1,i,i,8%,1,?,10
COc1ccc(NC(=O)CN(c2ccc(C)cc2)S(=O)(=O)c2c(C)nn(C)c2C)cc1OC,?,13µM*,0%,-1,4%,-18
COc1cc(OC)c(OC)cc1/C=C/c1ccnc2ccccc12,?,?,?,0,?,1
CC1=C(C#N)C(NC(=O)c2ccccc2)(C(F)(F)F)C(=O)N1 (stereo unspecified),i,i,.,-5,.,.
O=C(c1ccc(Br)s1)N(Cc1cccnc1)c1nc2ccc(F)cc2s1,.,.,.,-2,.,.
CN1CCC(=C2c3ccccc3Sc3ccccc32)CC1,i,?,?,-97,27µM*,-108*
COc1ccc(N2CC(NC(=O)C3CC3)CC2=O)cc1OC (stereo unspecified),i,?,.,4,.,.
COc1cnc(-c2ccccn2)nc1Sc1c(Cl)cccc1Cl,?,2.9µM*,15µM*,-9,?,-65*
CCN1C(=O)[C@H]2[C@H]3CN=C(SCc4ccc(Cl)cc4)N3[C@@](Cc3ccccc3)(C(=O)OC)[C@H]2C1=O,?,?,?,-48,?,-63*
SMILES,KB-3-1 tox,KB-V1 MDR tox,SW480 rereplic,D3 ag,MCF10A rerep,D3 antag
O=C(NNc1nc(-c2ccccc2)cs1)c1ccco1,i,i,18µM*,-2,3%,-1
Nc1nc(/C(=C/CC(=O)O)C(=O)NC2C(=O)N3C(C(=O)O)=CCSC23)cs1 (stereo unspecified),.,.,-3%,.,-1%,.
CCCCOC(=O)CSc1nc2c(cc1C#N)C(=O)CC(C)(C)C2,i,i,-4%,1,15%,-8
Cc1ccc(-n2ncc3c(=O)n(CC(=O)N(C)C)cnc32)cc1,i,i,3%,6,7%,-1
COC(=O)[C@@H]1Cc2c([nH]c3ccccc23)C(C)(C)N1C(=O)CCl,?,?,6.5µM*,4,18µM*,13
CCOc1ccc(C(Nc2cccnc2)c2cc(Cl)c3cccnc3c2O)cc1 (stereo unspecified),?,i,?,8,?,-58*
CCOC(=O)C(NC(=O)c1ccccc1)(OCC1(CC)COC1)C(F)(F)F (stereo unspecified),i,18µM*,-3%,-6,0%,?
Cc1c(NC(=O)Nc2ccc(Br)cc2F)sc2nc3n(c(=O)c12)CCC(C)CC3 (stereo unspecified),i,i,.,-4,.,.
COc1ccc(CC2=CC(=O)c3ccccc3C2=O)cc1,i,i,0%,-18,?,-56*
CC(C)Oc1cccc(-c2cc(C(=O)NN3CCOCC3)c3ccccc3n2)c1,i,i,1%,-5,?,0
CCOC(=O)c1noc2ncnc(Nc3cc(Cl)c(OC)cc3OC)c12,i,i,.,-11,.,.
CCCN(CCC)CCCNC(=O)c1nn(C)c2c1CS(=O)(=O)c1ccccc1-2,i,i,.,1,.,.
S=C(NCc1ccc2[nH]c3c(c2c1)CCCC3)Nc1ccccc1,i,i,?,2,21µM*,8
Cc1[nH]n(-c2ccc([N+](=O)[O-])cc2)c(=O)c1C=NCCN1CCN(C(=O)c2ccc(F)cc2)CC1,i,i,-16%,0,5%,21
CCN1/C(=C/c2ccc3cc(C)ccc3[n+]2CC)Sc2cc(C)c(C)cc21,1.8µM*,?,?,2,-2%[9.22 µM],-15
CN1CCN(C(=O)/C=C/c2ccc([N+](=O)[O-])o2)CC1,i,i,24%,-1,21µM*,-2
Cc1cc(C)nc(SCC(=O)Nc2ncc(Cc3cccc(Cl)c3)s2)n1,i,4.6µM*,1%,2,?,8
COc1ccc(CNC(=O)COc2ccc(C(=O)c3ccc(F)cc3)cc2)cc1,?,?,?,10,1.2µM*,-6
